Compound activity (PubChem)
DAX1 inh-1: DAX1 (NR0B1) inhibition, primary screen; HEK293T StAR-luciferase reporter, SF-1/DAX-1 repression relief; inhibition, % at 6.8 µM; 370,000 tested, 1.1% active; AID 652010;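 active = inhibition above the mean over all tested compounds plus 3 SD, cut at about 3.6% in these data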;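 also: higher inhibition means more luminescence from relief of DAX-1 repression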
hgDAF-12 ag: hgDAF-12 agonism, primary luciferase screen. HEK293 GAL4-hgDAF12 UAS-luciferase reporter, agonist luminescence; normalized to butyrate control. activation, % at 6.8 µM. 370,000 tested, 1.8% active. AID 687014;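 active = activation above a cutoff set at the mean of all screened compounds plus 3 SD, cut at about 10% in these data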
hcDAF-12 act: H. contortus DAF-12 activation, primary screen; 370,000 tested, 1.4% active; HEK293 hcDAF-12 lit1-tk-luc reporter, luminescence; 0% DMSO, 100% Δ7-dafachronic acid; activation, % at 6.8 µM;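 active = activation above the mean of all tested compounds plus 3 SD, cut at about 5.5% in these data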
DAX1 inh-2: inhibitors of human orphan nuclear receptor DAX1 (NR0B1); HEK293 Gal4-DAX1 luciferase reporter, luminescence; inhibition, % at 6.75 µM; 340,000 tested, 0.99% active;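 active = inhibition above the mean over all tested compounds plus 3 SD, cut at about 4.2% in these data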;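 also: inhibition shows as a rise in luminescence from relieved DAX1 repression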
Target sequence (P51843 207-470 limits assumed): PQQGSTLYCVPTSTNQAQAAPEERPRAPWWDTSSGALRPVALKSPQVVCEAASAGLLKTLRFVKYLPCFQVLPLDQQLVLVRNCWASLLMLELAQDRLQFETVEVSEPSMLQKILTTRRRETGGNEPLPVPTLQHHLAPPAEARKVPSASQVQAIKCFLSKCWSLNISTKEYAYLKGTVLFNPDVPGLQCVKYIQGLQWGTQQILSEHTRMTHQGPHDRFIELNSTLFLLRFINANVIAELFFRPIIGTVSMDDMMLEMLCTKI
ssDAF-12 act: S. stercoralis DAF-12 activation, primary screen | activation, % at 6.8 µM | HEK293 ssDAF-12/GRIP1 lit1-tk-luc reporter, luminescence; % of 3 µM dafachronic acid response | AID 652126 | 370,000 tested, 1% active;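 active = activation above the mean over all tested compounds plus 3 SD, cut at about 0.9% in these data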
A number is an active result; i = inactive; nt = not tested or not shown. Rows were chosen to be rich in hits. Some 4.1% of all compounds tested hit in one or more screens of this group.

SMILES	DAX1 inh-1	hgDAF-12 ag	hcDAF-12 act	DAX1 inh-2	ssDAF-12 act
CSc1ccc(/C=C(/NC(=O)c2ccc(C)cc2)C(=O)Nc2cccc(F)c2)cc1	i	i	6.3	i	i
CCC(C)N1CCCC1C(=O)Nc1c(C)cc(C)cc1C (centres undefined)	i	i	i	i	i
CCN1CCN(c2nnc(-c3ccccc3)c3ccccc23)CC1	i	i	i	i	i
Oc1ccc(-c2nnc(SCc3ccccc3)o2)cc1	i	11	i	i	i
CC(=O)N1CCc2cc(S(=O)(=O)N3CCOCC3)ccc21	i	i	i	4.6	i
Cc1ccnc(SCc2nc3ccccc3s2)n1	i	i	5.8	i	i
COC(=O)c1cc2c(c3c4ccccc4n(S(=O)(=O)c4cccc(C)c4)c13)C(=O)N(Cc1ccccc1OC)C2	i	i	i	nt	i
CC(=O)Nc1c(O)[nH]c2ccccc12	i	i	i	i	i
CCCc1cc(=O)n2[nH]c(-c3ccc(Br)cc3)cc2n1	i	i	5.6	i	1.1
COC(=O)C1CN(Cc2cn(CCC3OCCO3)nn2)CCS(=O)(=O)N1Cc1ccc(C)cc1 (centres undefined)	i	i	i	nt	i
Cc1ccccc1C(=O)NC1CCN(Cc2nnnn2CCc2ccccc2)CC1	i	i	i	i	i
Cc1nn(-c2ccccc2)c(Cl)c1/C=N/NC(=O)OC(C)(C)C	i	i	i	i	i
CCCCC[C@@H](C)N1C[C@@H](COCc2ccccc2)Oc2cc(N3CC[C@H](N(C)C)C3)ccc2S1(=O)=O	4.1	i	i	nt	i
CC(C)CNc1cccc2c1S(=O)(=O)N[C@@H](Cc1ccccc1)CO2	i	i	i	nt	i
COc1ccc(C2CC(c3ccccc3O)=NN2c2ccccc2)cc1 (centres undefined)	i	i	i	i	i
COc1cc(OC)cc(C(=O)N2CCCc3ccccc32)c1	i	i	i	i	i
O=C(CCc1ccccc1)N[C@H]1[C@@H](OC(=O)c2ccco2)CCC[C@@]12C(=O)N(Cc1ccccc1)c1ccccc12	i	i	i	nt	i
O=C(Nc1ccc2c(c1)Cc1ccccc1-2)NC1CCCCN(Cc2ccc(Cl)cc2)C1=O (centres undefined)	i	i	i	nt	i
COc1ccc(CC(=O)NCC(=O)N/N=C/c2sccc2C)cc1	i	i	6.4	i	i
O=C(Nc1ccc(Cl)c(Cl)c1)Nc1ccccc1C(=O)O	4.1	i	i	i	i
O=c1c(/C=C(\O)c2ccc(F)cc2)nc2ccccc2n1-c1ccccc1	i	i	i	i	i
O=C(/C=C/c1ccco1)N1CCN(S(=O)(=O)c2cccs2)CC1	i	i	i	6.6	i
CC(=O)[C@@H]1[C@@H](C(=O)c2ccc(F)cc2)[C@]2(C(=O)Nc3ccccc32)[C@H]2C=Cc3cc(F)ccc3N12	i	i	i	i	1.5
COCCCN1C(=O)[C@H](CC(=O)NCc2cccs2)[C@]2(C(=O)OC)CCCCC=C12	i	i	i	nt	i
CC(=O)c1cccc(NC(=O)/C(=C\c2cccnc2)NC(=O)c2ccc(C)cc2)c1	i	i	i	i	i
SMILES	DAX1 inh-1	hgDAF-12 ag	hcDAF-12 act	DAX1 inh-2	ssDAF-12 act
COc1cc2c(c(OC)c1OC)-c1ccc(SC)c(=O)cc1C(NC(=O)C(F)(F)F)CC2 (centres undefined)	3.7	i	i	i	i
COc1ccc(CNC(=O)[C@H](C)NC(=O)C2CCN(C(=O)[C@@H](N)Cc3ccccc3)CC2)cc1	i	i	i	6.1	i
CC(NC(=O)c1ccc2ccccc2n1)c1ccccc1 (centres undefined)	i	i	i	5.4	i
O=C(O)CCSc1ncnc2sc(-c3ccccc3)cc12	i	i	i	i	i
c1ccc(C(Nc2cccnc2)c2ccccc2)cc1	i	i	i	i	i
CC(C)=CCC/C(C)=C/CNCC(=O)N1c2ccccc2[C@]2(c3ccccc3)C[C@@H]3C(=O)N(C/C=C(\C)CCC=C(C)C)CC(=O)N3[C@H]12	i	i	i	nt	i
Cc1ccc(/C(N)=N/OC(=O)c2ccc3c(c2)OCO3)cc1	i	i	i	i	i
NC(=O)CCCn1c(C(=O)c2ccc(Cl)cc2)c2ccc(C(F)(F)F)cc2[n+]1[O-]	i	i	i	i	1.2
Cc1cccc(/C(N)=N/OC(=O)c2ccncc2)c1	9.4	16	i	i	i
O=C(NC1CCCC1)C1CCCN(S(=O)(=O)c2cccc3cccnc23)C1 (centres undefined)	i	i	i	i	i
CCCCNC(=O)NCC1CCN(Cc2ccc(OC)cc2)CC1	i	i	i	nt	i
CC(=O)c1ccc(OCc2cc(C(=O)NC(C)c3cnn(C)c3)no2)cc1 (centres undefined)	i	i	i	i	i
O=C(Nc1c(C(=O)Nc2cccc(F)c2)oc2ccccc12)c1ccc2c(c1)OCO2	i	i	i	i	i
O=C(Cn1cnc2ccccc21)N/N=C/c1ccccc1	i	i	i	i	i
C#CCNC(=O)C[C@H]1C(=O)N(Cc2ccc(OC)cc2)C2=CCCCC[C@@]21C(=O)OC	i	i	i	nt	i
C[C@@H]1CN([C@H](C)CO)C(=O)c2cc(Br)cnc2O[C@H]1CN(C)C(=O)c1ccc(F)cc1	i	i	i	nt	i
NS(=O)(=O)c1ccc(CNC(=O)/C=C/c2ccccc2[N+](=O)[O-])cc1	i	i	i	4.4	i
COc1ccc(/C(N)=N/OC(=O)c2ccc3c(c2)OCO3)cc1	i	i	6.0	i	i
CN(C(=O)CSc1nnc(-c2ccncc2)n1-c1ccccc1)C1CCS(=O)(=O)C1 (centres undefined)	i	i	i	i	i
Cc1ccc2oc(=O)c3cc(C(=O)NCc4ccco4)sc3c2c1	i	i	i	6.1	i
O=C1c2ccccc2C(c2nnnn2-c2ccc3c(c2)OCCO3)N1CCCn1ccnc1 (centres undefined)	3.9	i	i	nt	i
COC(=O)[C@H](C)NC(=O)[C@@H]1CCCN1C(=O)CNP(=O)(OCc1ccccc1)OCc1ccccc1	nt	i	i	nt	i
O=C(Nc1nc2c(Cl)ccc(Cl)c2s1)c1ccco1	i	i	5.6	i	i
COc1cccc(NC(=O)c2csc3c2CCCC3)c1	i	11	i	i	i
COc1ccc(CC(=O)N2N=C(c3ccncc3)CC2(O)C(F)(F)F)cc1 (centres undefined)	i	i	i	i	i
SMILES	DAX1 inh-1	hgDAF-12 ag	hcDAF-12 act	DAX1 inh-2	ssDAF-12 act
CCOc1ccc(S(=O)(=O)/N=C(/Nc2ccc(OC)cc2)c2ccccc2)cc1	i	i	i	i	i
Cc1ccccc1Cn1cc(NC(=O)c2cc(-c3cccs3)on2)cn1	i	i	i	i	i
CSCCC(NS(=O)(=O)c1ccc2c(c1)oc(=O)n2C)C(=O)NCc1ccc(C)cc1 (centres undefined)	i	i	i	i	i
N#Cc1ccc(-c2nc3c4ccccc4ccn3c2Cc2ccsc2)cc1	i	i	i	nt	1.5
Cc1ccc(C(=O)C2CCN(CC(=O)NCc3cccs3)CC2)cc1	i	i	i	nt	i
O=C1Nc2ccc(Br)cc2/C1=C/C1CC=CCC1 (centres undefined)	i	i	i	i	1.0
CCCc1nc([N+](=O)[O-])c(S(=O)(=O)c2ccccc2)n1CC(C)C	i	10.5	i	i	i
O=C(Nc1cccc(Cl)c1)NC1CC2CCC(C1)N2Cc1cccs1 (centres undefined)	i	i	i	4.6	i
